In all, about 380,000 compounds went through this assay and about 170 (0.045%) were called active. Only a selection was taken, and actives are over-represented in it overall. A number with no mark means an inactive call. Calls follow the shape of the dose curve; as a rule, active = well fitted inhibition curve with a large enough effect; inconclusive = small, poorly fitted or top-dose-only effect; inactive = no such curve, though single readings can be large or run the other way.
molecular target: Phosphoglycerate kinase, glycosomal (Trypanosoma brucei brucei) (UniProt P07378); assay: qHTS Assay to Find Inhibitors of Phosphoglycerate Kinase; conditions: PGK/GAPDH coupled, Kinase-Glo luminescence, 60 min; series mostly up to 57.5 µM; activity change, negative = inhibition: at the top concentration; also: nearly all actives have a fitted effect of over 60% in size
Sequence (P07378 whole entry, looked up): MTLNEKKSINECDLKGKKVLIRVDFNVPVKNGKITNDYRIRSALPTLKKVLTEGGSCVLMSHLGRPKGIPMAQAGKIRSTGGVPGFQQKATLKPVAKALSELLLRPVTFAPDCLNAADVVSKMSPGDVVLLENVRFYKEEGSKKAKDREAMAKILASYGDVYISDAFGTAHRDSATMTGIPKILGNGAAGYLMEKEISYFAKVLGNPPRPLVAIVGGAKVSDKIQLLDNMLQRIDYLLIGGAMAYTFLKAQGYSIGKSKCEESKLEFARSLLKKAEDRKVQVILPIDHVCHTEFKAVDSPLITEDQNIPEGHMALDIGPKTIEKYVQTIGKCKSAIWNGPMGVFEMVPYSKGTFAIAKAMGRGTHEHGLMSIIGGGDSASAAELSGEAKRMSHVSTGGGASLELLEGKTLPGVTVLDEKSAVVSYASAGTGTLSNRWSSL
Description: Several species of the Trypanosomatidae family of parasitic protozoans cause a spectrum of diseases throughout the tropical and subtropical world. Sleeping sickness, caused by two subspecies of Trypanosoma brucei, is endemic to areas of sub-Saharan Africa, while Chagas disease, a manifestation of Trypanosoma cruzi infection, is prevalent throughout Central and South America. In addition, many species of Leishmania are responsible for a range of cutaneous and visceral diseases, causing ulcers, destructive lesions and kalaazar, a lethal infection of the viscera. Collectively, these organisms infect 30 million people worldwide (~500 million live in endemic areas), and account for ~130,000 deaths annually. Given their debilitating and prevalent nature, trypanosomatid parasites impose a heavy medical, economic and social burden on entire populations, primarily in the developing world. The problem is further exacerbated by the fact that existing treatments have progressed little in the past 50 years, and current drugs show high toxicity and poor efficacy. […] Blood-stream stages of T. brucei are entirely dependent on glycolysis as a source of ATP, and the tricarboxylic acid cycle and oxidative phosphorylation are both repressed. Glycolysis in axenically cultured T. cruzi, representing the intracellular pathogenic stage, is also essential for these parasites. […] Previous studies have shown that the glycolytic enzyme, phosphoglycerate kinase (PGK), is a viable target for drugs to kill these parasites. […] NIH Molecular Libraries Probe Production Network [MLPCN] NIH Chemical Genomics Center [NCGC] MLPCN Grant: R03 MH093212 PI Name: Malcolm Walkinshaw, University of Edinburgh
3ul of substrate/PGK buffer (columns 1,2,5-48) are dispensed into Greiner white solid bottom 1536-well assay plates; columns 3-4 receive only TEA buffer as 0x PGK controls. Compounds are then transferred via Kalypsys pin tool equipped with 1536-pin array (10nl slotted pins, V&P Scientific, San Diego, CA). Following addition of compound, 1ul of GAPDH (100nM final concentration, all columns) is added to initiate the reaction (this upstream coupling enzyme is necessary for in-well production of PGK substrate, 1,3-bisphosphoglycerate (1,3-BPG), which is unstable and not commercially available). The plates are then incubated at room temperature for 60 minutes. Kinase-Glo Plus reagent is added (2ul) and plates incubated for 10 minutes, before being transferred to a ViewLux high-throughput CCD imager (PerkinElmer) wherein single end-point measurements of luminescence are acquired using a clear filter. All reagents are diluted in an assay buffer consisting of 100mM TEA (pH 7.6), 5mM MgCl2 and 0.01% Tween-20.
% is scaled to controls: 0 for no effect and ±100 for the full control effect; potency is read from the fitted curve at half-maximal effect.

Row | Structure (SMILES) | activity change, negative = inhibition | Potency
1 | c1ccc(C2NCc3ccccc3-n3cccc32)cc1 (stereo not given) | -1.24% | –
2 | O=C1NC(=O)N(Cc2ccco2)C(=O)/C1=C\c1ccc(-c2ccc(F)cc2)o1 | -16.2% | –
3 | COc1ccc(N2C(=O)/C(=C/c3ccco3)C(=O)NC2=S)cc1 | – | 12.6 µM (active)
4 | N[C@@H](Cc1c[nH]c2ccccc12)c1nnc(SCc2c(F)cccc2Cl)o1 | -1.8% | –
5 | COc1cccc(N2C(=O)NC(=O)/C(=C\c3ccc([N+](=O)[O-])s3)C2=O)c1 | -20% | –

Source: PubChem BioAssay AID602233 (National Center for Advancing Translational Sciences (NCATS), 2012)
